# Test results published in PubChem BioAssay (Tox21).
# “And” between values parts separate entries of the source, which are not always exact repeats. Equal values may be shown once. More than one record can exist for a structure, and the calls need not agree. The source made the active and inactive calls. Where a call stands in place of a potency, no number is given. Unless noted, calls come from the whole dose curve; as a rule, active = well fitted curve in the direction sought with a large enough effect in the repeat runs; inconclusive = weak or mixed curves; inactive = no such curve, though single readings can be large; an effect the other way counts as inactive or inconclusive.
# Legend:
# [1] = qHTS assay to identify small molecule antagonists of the thyroid receptor (TR) signaling pathway - cell viability counter screen (AID 743064); note: nearly all actives have a fitted effect of over 50% in size; note: potency is the fitted concentration of half-maximal effect
# Outline: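 Counter screen for cytotoxicity: compound plus T3 (1 nM final) on GH3.TRE-Luc cells, 23.5 h at 37 °C, then fluorescence viability readout with CellTiter-Fluor.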
# [2] = qHTS assay to identify small molecule antagonists of the thyroid receptor (TR) signaling pathway (AID 743065); note: nearly all actives have a fitted effect of over 55% in size; note: potency is the fitted concentration of half-maximal effect
# Outline: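 Antagonism measured as loss of luciferase signal in GH3 cells stably carrying a TRE-luciferase reporter, co-treated with compound and T3 (1 nM final) for 23.5 h at 37 C. Viability was read in the same well by CellTiter-Fluor.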
# [3] = system: thyroid hormone receptor (rat, GH3 cells); assay: qHTS assay to identify small molecule agonists of the thyroid receptor (TR) signaling pathway (AID 743066; calls by dose curve)
# [4] = biological target: Estrogen receptor (Homo sapiens) (UniProt P03372); assay: qHTS assay to identify small molecule antagonists of the estrogen receptor alpha (ER-alpha) signaling pathway (AID 743069; active = well fitted curve in the direction sought with a large enough effect in the signal ratio in the repeat runs, not every such curve was filed as active; inconclusive = weak or mixed curves, or effect the other way; inactive = no such curve, though single readings can be large or run the other way; the % refers to the signal ratio; note: potency is the fitted concentration of half-maximal effect)
# Estrogen receptor (Homo sapiens), sequence (P03372 whole entry, looked up): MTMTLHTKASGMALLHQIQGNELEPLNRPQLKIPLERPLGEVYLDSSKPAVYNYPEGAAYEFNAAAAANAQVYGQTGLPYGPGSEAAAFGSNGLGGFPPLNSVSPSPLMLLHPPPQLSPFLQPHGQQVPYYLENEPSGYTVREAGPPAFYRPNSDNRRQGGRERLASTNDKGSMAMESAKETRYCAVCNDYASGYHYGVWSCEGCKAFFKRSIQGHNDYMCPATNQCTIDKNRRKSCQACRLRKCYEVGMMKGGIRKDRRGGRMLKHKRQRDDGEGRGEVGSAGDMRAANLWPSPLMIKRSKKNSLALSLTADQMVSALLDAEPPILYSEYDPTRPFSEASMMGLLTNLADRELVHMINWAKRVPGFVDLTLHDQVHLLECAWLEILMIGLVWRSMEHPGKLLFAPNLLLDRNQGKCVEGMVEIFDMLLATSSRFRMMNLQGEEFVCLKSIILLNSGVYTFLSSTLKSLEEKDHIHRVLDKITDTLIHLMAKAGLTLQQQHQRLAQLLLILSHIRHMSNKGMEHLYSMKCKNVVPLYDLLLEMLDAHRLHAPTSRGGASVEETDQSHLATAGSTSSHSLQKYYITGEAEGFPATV
# Outline: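 ER-alpha-UAS-bla GripTite HEK293 line; 2% charcoal-stripped FBS overnight; plated, 4 hr 37C/5% CO2; cpd in DMSO + 17beta-estradiol, 18 hr 37C; LiveBLAzer B/G FRET substrate 2 hr RT; fluorescence intensity.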
# [5] = qHTS assay to identify small molecule antagonists of the estrogen receptor alpha (ER-alpha) signaling pathway - cell viability counter screen (AID 743074; calls by dose curve;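 note: HEK293 cells carrying ER-alpha-UAS-bla reporter stimulated with 17beta-estradiol; nearly all actives have a fitted effect of over 45% in size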; note: potency is the fitted concentration of half-maximal effect)
# [6] = biological target: Estrogen receptor (Homo sapiens) (UniProt P03372); assay: qHTS assay to identify small molecule agonists of the estrogen receptor alpha (ER-alpha) signaling pathway (AID 743075; calls by dose curve;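 note: HEK293 GripTite cells with ER-alpha and UAS-driven beta-lactamase reporter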)
# [7] = biological target: Estrogen receptor (Homo sapiens) (UniProt P03372); assay: qHTS assay to identify small molecule agonists of the estrogen receptor alpha (ER-alpha) signaling pathway using the BG1 cell line (AID 743079); conditions: BG1Luc4E2 cells, ERE-luciferase agonist, 22 h; activation: at 70.3 µM (top of the series); note: nearly all actives have a fitted effect of over 20% in size
# [8] = qHTS assay to identify small molecule antagonists of the estrogen receptor alpha (ER-alpha) signaling pathway using the BG1 cell line (AID 743080; calls by dose curve;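 note: BG1 cells stimulated with 17beta-estradiol alongside compound; nearly all actives have a fitted effect of over 25% in size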; note: potency is the fitted concentration of half-maximal effect)
# Outline: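 BG1-Luc-4E2 cells (endogenous full-length ER-alpha, stable 4×ERE-luciferase) were starved 5 days in phenol-red-free medium with 10% charcoal-stripped FBS, plated 24 h, then given compound plus 17beta-estradiol for 21.5 h at 37 C; ONE-Glo luminescence read after 30 min.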
# [9] = qHTS assay to identify small molecule antagonists of the estrogen receptor alpha (ER-alpha) signaling pathway using the BG1 cell line - cell viability counter screen (AID 743081);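 note: compound given together with 17beta-estradiol as the ER stimulus; nearly all actives have a fitted effect of over 45% in size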; note: potency is the fitted concentration of half-maximal effect
# Aromatase (Homo sapiens) = Aromatase (Homo sapiens) (UniProt P11511); assay: qHTS assay to identify aromatase inhibitors (AID 743083); note: nearly all actives have a fitted effect of over 55% in size; note: potency is the fitted concentration of half-maximal effect
# Aromatase (Homo sapiens), sequence (P11511 whole entry, looked up): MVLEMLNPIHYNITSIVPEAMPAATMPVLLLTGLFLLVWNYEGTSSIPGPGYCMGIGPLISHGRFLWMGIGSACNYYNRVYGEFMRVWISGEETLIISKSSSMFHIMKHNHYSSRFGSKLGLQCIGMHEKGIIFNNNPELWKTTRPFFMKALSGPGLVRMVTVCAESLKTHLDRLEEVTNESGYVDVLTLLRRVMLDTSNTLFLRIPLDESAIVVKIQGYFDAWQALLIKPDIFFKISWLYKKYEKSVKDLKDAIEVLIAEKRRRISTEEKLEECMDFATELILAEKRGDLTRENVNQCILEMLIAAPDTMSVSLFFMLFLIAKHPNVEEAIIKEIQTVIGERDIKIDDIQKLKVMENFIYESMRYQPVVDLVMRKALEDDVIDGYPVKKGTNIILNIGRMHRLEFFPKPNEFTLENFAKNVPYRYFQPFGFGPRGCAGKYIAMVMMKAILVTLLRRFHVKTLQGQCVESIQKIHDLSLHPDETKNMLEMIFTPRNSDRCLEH
# [10] = qHTS assay to identify aromatase inhibitors - cell viability counter screen (AID 743084);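 note: cells stimulated with testosterone during compound exposure; nearly all actives have a fitted effect of over 55% in size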; note: potency is the fitted concentration of half-maximal effect
# [11] = qHTS assay to identify small molecule that activate the aryl hydrocarbon receptor (AhR) signaling pathway - cell viability counter screen (AID 743086);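 note: HepG2 liver cells carrying the AhR DRE luciferase reporter; nearly all actives have a fitted effect of over 45% in size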
# Outline: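 Cytotoxicity counter screen: CellTiter-Fluor signal (30 min, 37 C) in 4000 HepG2 cells/well carrying the DRE-luciferase reporter, following 24 h compound exposure at 37 C.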
# [12] = biological target: Peroxisome proliferator-activated receptor gamma (Homo sapiens) (UniProt P37231); assay: qHTS assay to identify small molecule agonists of the peroxisome proliferator-activated receptor gamma (PPARg) signaling pathway (AID 743094; active = well fitted activation curve with a large enough effect in the signal ratio in the repeat runs, not every such curve was filed as active; inconclusive = weak or mixed curves, or effect the other way; inactive = no such curve, though single readings can be large or run the other way; the % refers to the signal ratio)
# Peroxisome proliferator-activated receptor gamma (Homo sapiens), sequence (P37231 whole entry, looked up): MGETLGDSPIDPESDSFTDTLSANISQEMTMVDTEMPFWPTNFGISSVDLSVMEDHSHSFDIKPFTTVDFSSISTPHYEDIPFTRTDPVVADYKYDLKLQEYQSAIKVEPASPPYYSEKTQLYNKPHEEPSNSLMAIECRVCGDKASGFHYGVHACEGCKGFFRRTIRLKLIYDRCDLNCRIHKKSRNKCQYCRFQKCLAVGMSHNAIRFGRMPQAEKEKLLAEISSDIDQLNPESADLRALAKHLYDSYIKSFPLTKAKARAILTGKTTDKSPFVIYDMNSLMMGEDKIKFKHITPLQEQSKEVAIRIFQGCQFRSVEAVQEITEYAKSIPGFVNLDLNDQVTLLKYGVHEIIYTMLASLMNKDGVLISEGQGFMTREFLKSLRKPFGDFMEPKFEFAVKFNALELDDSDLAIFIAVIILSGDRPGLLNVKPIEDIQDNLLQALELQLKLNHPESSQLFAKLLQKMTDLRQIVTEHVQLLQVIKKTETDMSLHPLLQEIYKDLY
# Outline: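 Following 5 h plating at 37C, PPARg-bla HEK293H cells receive compound or DMSO for 17 h; fluorescence intensity is recorded after LiveBLAzer B/G loading for 1 h at room temperature.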
# [13] = biological target: Peroxisome proliferator-activated receptor gamma (Homo sapiens) (UniProt P37231); assay: qHTS assay to identify small molecule antagonists of the peroxisome proliferator-activated receptor gamma (PPARg) signaling pathway (AID 743191; calls by dose curve; note: nearly all actives have a fitted effect of over 30% in size)
# Outline: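 Beta-lactamase reporter under UAS control in HEK293H PPARg-bla cells; compound treatment 17 h at 37C. Read-out: fluorescence intensity after 1 h room-temperature incubation with LiveBLAzer B/G FRET substrate.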
# [14] = qHTS assay to identify small molecule antagonists of the peroxisome proliferator-activated receptor gamma (PPARg) signaling pathway - cell viability counter screen (AID 743194); conditions: Potency: co-treated with 50 nM rosiglitazone unless noted; note: nearly all actives have a fitted effect of over 55% in size; note: potency is the fitted concentration of half-maximal effect
# Outline: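 Viability was measured as CellTiter-Glo luminescence in GeneBLAzer PPARg UAS-bla HEK293H cells. These cells had been exposed 17 h at 37 C to compounds together with rosiglitazone at 50 nM final, with the beta-lactamase readout taken in the same wells.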
# [15] = qHTS assay for small molecule agonists of the antioxidant response element (ARE) signaling pathway - cell viability counter screen (AID 743203; calls by dose curve; note: nearly all actives have a fitted effect of over 55% in size; note: potency is the fitted concentration of half-maximal effect)
# Outline: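 Compounds in DMSO were pinned onto ARE-bla HepG2 cells plated 5 hrs earlier at 2,000 cells/well. Sixteen hours later at 37C/5% CO2, CellTiter-Glo was added and luminescence measured after 30 min at room temperature.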
# [16] = qHTS assay for small molecule activators of the heat shock response signaling pathway - cell viability counter screen (AID 743209); note: nearly all actives have a fitted effect of over 50% in size; note: potency is the fitted concentration of half-maximal effect
# Outline: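 Counter screen for cytotoxicity in HeLa HSE-bla reporter cells. Treatment was 5 h at 37 C; viability was detected by luminescent ATP assay (CellTiter-Glo) in the same wells as the beta-lactamase read.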
# [17] = qHTS assay for small molecule activators of the heat shock response signaling pathway (AID 743210; active = well fitted activation curve with a large enough effect in the signal ratio in the repeat runs, with a control signal flat, not every such curve was filed as active; inconclusive = weak or mixed curves; the % refers to the signal ratio;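 note: HeLa cells with beta-lactamase reporter driven by heat shock elements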)
# Outline: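 HeLa HSE-bla cells, overnight plating; cpd in DMSO 5 h, 37 C; LiveBLAzer B/G FRET substrate 2.5 h RT; fluorescence intensity read.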
# [18] = biological target: Aryl hydrocarbon receptor (Homo sapiens) (UniProt P35869); assay: qHTS assay to identify small molecule that activate the aryl hydrocarbon receptor (AhR) signaling pathway (AID 743085);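 note: HG2L7.5c1 human HepG2 liver cells with stably integrated DRE-driven firefly reporter; nearly all actives have a fitted effect of over 15% in size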
# Aryl hydrocarbon receptor (Homo sapiens), sequence (P35869 whole entry, looked up): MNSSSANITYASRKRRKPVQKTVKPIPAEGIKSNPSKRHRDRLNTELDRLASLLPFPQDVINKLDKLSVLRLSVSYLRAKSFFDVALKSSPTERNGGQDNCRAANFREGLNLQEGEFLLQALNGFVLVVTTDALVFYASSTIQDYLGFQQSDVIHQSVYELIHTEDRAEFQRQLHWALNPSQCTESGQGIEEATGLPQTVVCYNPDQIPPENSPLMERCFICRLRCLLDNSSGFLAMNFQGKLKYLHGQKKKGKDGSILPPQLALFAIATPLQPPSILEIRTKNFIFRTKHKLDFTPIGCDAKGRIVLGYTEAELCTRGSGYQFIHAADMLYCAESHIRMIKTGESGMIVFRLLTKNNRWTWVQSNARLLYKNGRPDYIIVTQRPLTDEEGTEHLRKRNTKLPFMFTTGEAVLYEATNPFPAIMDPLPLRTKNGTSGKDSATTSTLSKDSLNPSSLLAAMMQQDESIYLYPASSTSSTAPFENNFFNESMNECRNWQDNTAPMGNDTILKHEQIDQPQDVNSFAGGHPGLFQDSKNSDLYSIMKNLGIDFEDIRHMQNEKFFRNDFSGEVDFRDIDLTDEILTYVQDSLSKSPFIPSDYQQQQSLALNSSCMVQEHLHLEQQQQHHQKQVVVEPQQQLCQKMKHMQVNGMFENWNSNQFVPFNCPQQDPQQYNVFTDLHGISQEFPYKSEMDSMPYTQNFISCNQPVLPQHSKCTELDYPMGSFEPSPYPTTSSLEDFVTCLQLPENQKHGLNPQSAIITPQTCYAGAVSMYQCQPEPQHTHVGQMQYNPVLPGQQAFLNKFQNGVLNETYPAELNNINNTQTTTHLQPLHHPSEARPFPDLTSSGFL
# Outline: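 Measured in HG2L7.5c1 cells: CellTiter-Fluor signal (30 min incubation, 37C) for viability, then luciferase luminescence (30 min, room temperature). Compound contact time was 24 h at 37C, following a 5 h pre-incubation.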
# [19] = qHTS assay for small molecule agonists of the antioxidant response element (ARE) signaling pathway (AID 743202; active = well fitted activation curve with a large enough effect in the signal ratio in the repeat runs, not every such curve was filed as active; inconclusive = weak or mixed curves, or effect the other way; inactive = no such curve, though single readings can be large or run the other way; the % refers to the signal ratio)
# Outline: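 Quantitative high-throughput format in HepG2 cells bearing an integrated ARE-beta-lactamase reporter. Compound exposure lasted 16 h at 37 C, and fluorescence was read 2 h after adding LiveBLAzer B/G substrate at room temperature.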
Compound,Potency [1],Potency [2],Potency [3],Potency [4],Potency [5],Potency [6],Potency [7],Potency [8],Potency [9],Potency (Aromatase (Homo sapiens)),Potency [10],Potency [11],Potency [12],Potency [13],Potency [14],Potency [15],Potency [16],Potency [17],Potency [18],Potency [19]
CCN(CC)CCN1C(=O)CN=C(c2ccccc2F)c2cc(Cl)ccc21,29.8 µM (active),23.7 µM (active),inactive,inactive,inactive,inactive,inactive,inactive,inactive,inactive,inactive,inactive,inactive,inactive,inactive,inactive,inactive,inactive,,
CC(C)Br,inactive,inactive,inactive,inactive,inactive,inactive,inactive,inactive,inactive,inactive,inactive,inactive,inactive,inactive,,inactive,inactive,inactive,inactive,inactive
CC(Cc1ccc2c(c1)OCO2)NO (stereo unspecified),inactive,inactive,inactive,inactive,inactive,inactive,inactive,inactive,inactive,inactive,inactive,inactive,inactive,inactive,inactive,inactive,inactive,inactive,inactive,
CCCCCCCCCCCCCCn1cc[n+](C)c1,2.74 µM (active) and 15.2 µM (active),1.09 µM (active) and 3.81 µM (active),inactive,7.78 µM [inconclusive] (active) and 1.22 µM [inconclusive] (active) and inactive,48.5 µM (active) and inactive,inactive,inactive,1.37 µM (active) and 4.8 µM (active) and inactive,30.7 µM (active) and 24.1 µM (active),2.44 µM (active) and 5.39 µM (active) and inactive,8.65 µM (active) and 38.1 µM (active),,,,9.79 µM [setting not given] (active) and inactive,24.4 µM (active) and 30.3 µM (active) and inactive,19.5 µM (active) and 21.6 µM (active) and inactive,,inactive,
COc1nc(C)nc(NC(=O)NS(=O)(=O)c2ccccc2Cl)n1,inactive,inactive,inactive,inactive,inactive,,,inactive,inactive,inactive,inactive,inactive,inactive,inactive,inactive,inactive,inactive,inactive,inactive,inactive
CN(C)C(=S)SSC(=S)N(C)C,133 nM (active) and 9.55 µM (active) and 21.7 nM (active),94.4 nM (active) and 269 nM (active) and 15.4 nM (active),inactive,inactive,inactive,inactive,,,inactive,188 nM (active) and 47.9 nM (active) and 15.4 nM (active),944 nM (active) and 75.9 nM (active) and 54.5 nM (active),,,,,60.3 µM (active) and 13.7 µM (active) and 18.8 µM (active),inactive,,inactive,
